Results on 11 compounds are retold here after ChEMBL document CHEMBL3988442, “University of Dundee, Small-Polar-MMV Screening Library” (2021).

For some of these results: Results with a measured potency or affinity are listed apart.

Holding throughout (parameters): scale not given: direction of the effect not stated beside the values
The target in assay [1] is Protein translocase subunit SecA (Escherichia coli (strain K12)) (UniProt P10408). The assay can be described thus: Assay to Identify E. coli SecA ATPase Inhibitors. In kind it is functional. The conditions noted are these: 30 µM.
The target of assay [2] is T1, Ubiquitin-activating enzyme e1, putative (Leishmania donovani (strain BPK282A1)) (UniProt E9BSI1).
T1 sequence (whole entry): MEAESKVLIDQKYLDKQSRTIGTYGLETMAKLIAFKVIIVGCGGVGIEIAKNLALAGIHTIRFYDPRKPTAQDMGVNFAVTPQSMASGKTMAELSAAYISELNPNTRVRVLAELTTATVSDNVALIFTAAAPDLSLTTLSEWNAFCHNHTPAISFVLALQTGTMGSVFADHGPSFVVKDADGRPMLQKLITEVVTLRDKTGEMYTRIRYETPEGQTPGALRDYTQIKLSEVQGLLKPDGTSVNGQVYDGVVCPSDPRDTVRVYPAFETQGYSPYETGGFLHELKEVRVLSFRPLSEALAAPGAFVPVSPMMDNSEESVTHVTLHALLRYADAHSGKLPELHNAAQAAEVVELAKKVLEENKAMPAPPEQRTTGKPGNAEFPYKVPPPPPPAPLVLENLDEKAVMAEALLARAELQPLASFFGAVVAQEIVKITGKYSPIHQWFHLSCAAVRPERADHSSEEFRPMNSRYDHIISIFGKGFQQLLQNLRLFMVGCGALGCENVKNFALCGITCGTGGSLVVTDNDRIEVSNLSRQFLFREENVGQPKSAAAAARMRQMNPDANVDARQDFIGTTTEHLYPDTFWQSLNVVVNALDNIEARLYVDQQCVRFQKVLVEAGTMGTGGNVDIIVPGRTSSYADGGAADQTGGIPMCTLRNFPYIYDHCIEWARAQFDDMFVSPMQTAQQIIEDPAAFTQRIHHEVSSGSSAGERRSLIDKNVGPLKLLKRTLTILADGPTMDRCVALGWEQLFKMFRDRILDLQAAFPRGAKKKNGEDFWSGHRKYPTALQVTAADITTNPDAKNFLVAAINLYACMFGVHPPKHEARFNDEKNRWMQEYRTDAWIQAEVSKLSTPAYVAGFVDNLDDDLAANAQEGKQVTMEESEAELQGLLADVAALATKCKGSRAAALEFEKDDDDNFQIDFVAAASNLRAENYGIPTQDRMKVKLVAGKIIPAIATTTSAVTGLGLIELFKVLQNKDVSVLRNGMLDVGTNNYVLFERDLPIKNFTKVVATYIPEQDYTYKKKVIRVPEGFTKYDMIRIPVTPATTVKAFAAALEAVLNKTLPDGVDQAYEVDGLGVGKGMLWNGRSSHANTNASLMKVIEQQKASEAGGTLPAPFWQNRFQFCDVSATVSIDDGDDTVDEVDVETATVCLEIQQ
Kind of assay: Leishmania donovani Ubiquitin Activating Enzyme (LdE1). The conditions noted are these: 30 µM. In kind it is functional.

In assay [3] the target is AMP-activated protein kinase, AMPK (Homo sapiens) (UniProt P54646+O43741+P54619+Q9UGJ0+Q9Y478+Q13131+Q9UGI9). Kind of assay: AMP-dependent Kinase enzyme assay. An in vitro enzyme assay that detects ADP turnover that is directly proportional to AMPK activity. This uses naive AMPK that is activated during the assay with MK-8722. The class given is functional. The conditions noted are these: 30 µM.

Assay [4] has as its target Sialic acid-binding Ig-like lectin 9 (Homo sapiens) (UniProt Q9Y336). Kind of assay: Hs-Siglec9 ALPHAscreen SOP 20170721. The conditions noted are these: 10 µM. Background: In Alpha technology, singlet oxygen from a donor bead excites a nearby acceptor bead.
A further assay concerns Trypanosoma cruzi. The assay can be described thus: Trypanosoma cruzi phosphomannomutase and mannose-1-phosphate guanylyltransferase assay. In kind it is functional. The conditions noted are these: 10 µM.
For assay [5], the target named is T2, Arginase-2, mitochondrial (Homo sapiens) (UniProt P78540).
T2 sequence (whole entry): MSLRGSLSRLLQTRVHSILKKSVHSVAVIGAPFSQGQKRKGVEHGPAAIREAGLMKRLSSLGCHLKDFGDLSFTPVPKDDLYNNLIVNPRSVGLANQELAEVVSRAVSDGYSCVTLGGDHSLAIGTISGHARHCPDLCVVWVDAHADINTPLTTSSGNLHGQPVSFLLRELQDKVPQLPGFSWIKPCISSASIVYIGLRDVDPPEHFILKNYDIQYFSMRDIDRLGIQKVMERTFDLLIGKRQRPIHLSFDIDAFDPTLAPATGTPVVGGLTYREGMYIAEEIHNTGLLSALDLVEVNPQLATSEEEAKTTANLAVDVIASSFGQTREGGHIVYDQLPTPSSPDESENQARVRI
Kind of assay: in vitro enzyme assay to detect the production of urea directly proportional to the activity of Arginase II. Note: in the data most compounds retested in dose-response had high values. In kind it is functional. The conditions noted are these: 33.3 µM.

Assay [6] has as its target T3, Proteasome subunit beta (Trypanosoma cruzi) (UniProt O96673).
T3 sequence (whole entry): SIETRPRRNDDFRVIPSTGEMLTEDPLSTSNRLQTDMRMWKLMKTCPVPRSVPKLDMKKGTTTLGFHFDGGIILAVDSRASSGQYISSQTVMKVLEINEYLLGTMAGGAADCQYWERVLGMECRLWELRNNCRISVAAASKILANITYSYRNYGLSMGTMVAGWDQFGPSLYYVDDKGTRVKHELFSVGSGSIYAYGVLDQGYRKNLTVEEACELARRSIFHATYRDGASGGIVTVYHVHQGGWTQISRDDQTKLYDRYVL
Kind of assay: Trypanosoma cruzi proteasome chymotrypsin-like activity (TcProtChymo) assay. Note: in the data most compounds retested in dose-response had high values. In kind it is functional. The conditions noted are these: 9.37 µM.

The species entered for the next assay is Homo sapiens. The assay can be described thus: To identify inhibition of the IFN signalling (Jak-Stat) pathway via expression of an eGFP reporter gene under the control of an IFN-stimulated response element (ISRE) containing MxA promoter. The class given is functional. The conditions noted are these: 30 µM. In general terms: Reporter assays use an easily measured gene product as a stand-in for the process of interest.

Assay [7] concerns the target T4, Tyrosyl-tRNA synthetase, putative (Trypanosoma cruzi (strain CL Brener)) (UniProt Q4DSP6).
T4 sequence (whole entry): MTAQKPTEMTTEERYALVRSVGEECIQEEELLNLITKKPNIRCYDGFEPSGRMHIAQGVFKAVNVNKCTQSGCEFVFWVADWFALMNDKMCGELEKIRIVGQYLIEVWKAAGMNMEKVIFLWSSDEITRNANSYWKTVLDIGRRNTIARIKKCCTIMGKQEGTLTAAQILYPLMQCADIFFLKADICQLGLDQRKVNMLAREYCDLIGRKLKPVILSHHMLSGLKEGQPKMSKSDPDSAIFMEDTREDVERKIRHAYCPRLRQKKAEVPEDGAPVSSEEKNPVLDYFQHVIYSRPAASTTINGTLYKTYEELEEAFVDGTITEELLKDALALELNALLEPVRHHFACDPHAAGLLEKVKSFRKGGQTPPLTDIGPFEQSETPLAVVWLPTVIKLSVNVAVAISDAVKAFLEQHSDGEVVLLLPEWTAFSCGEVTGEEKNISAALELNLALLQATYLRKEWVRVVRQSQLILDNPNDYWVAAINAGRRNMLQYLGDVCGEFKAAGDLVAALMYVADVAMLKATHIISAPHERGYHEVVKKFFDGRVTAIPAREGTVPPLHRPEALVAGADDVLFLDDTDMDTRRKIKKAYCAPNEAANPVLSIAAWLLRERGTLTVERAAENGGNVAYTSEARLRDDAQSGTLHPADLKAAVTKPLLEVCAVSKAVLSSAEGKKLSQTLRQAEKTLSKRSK
Kind of assay: Trypanosoma cruzi tyrosyl tRNA synthetase (TcYRS) _High Tyrosine SOP. Note: in the data most compounds retested in dose-response had high values. The class given is functional. The conditions noted are these: 30 µM.

Assay [8] concerns the target T4, Tyrosyl-tRNA synthetase, putative (Trypanosoma cruzi (strain CL Brener)). The assay can be described thus: Trypanosoma cruzi tyrosyl tRNA synthetase (TcYRS) SOP. The class given is functional. The conditions noted are these: 30 µM.
Assay [9] addresses Chromo domain-containing protein 1 (Saccharomyces cerevisiae (strain ATCC 204508 / S288c) (Baker's yeast)) (UniProt P32657). The assay can be described thus: ScCHD-1 Enzyme Inhibition Assay. Note: in the data most compounds retested in dose-response had high values. The conditions noted are these: 30 µM. In kind it is functional.

Sialic acid-binding Ig-like lectin 9 (Homo sapiens), sequence (Q9Y336 whole entry): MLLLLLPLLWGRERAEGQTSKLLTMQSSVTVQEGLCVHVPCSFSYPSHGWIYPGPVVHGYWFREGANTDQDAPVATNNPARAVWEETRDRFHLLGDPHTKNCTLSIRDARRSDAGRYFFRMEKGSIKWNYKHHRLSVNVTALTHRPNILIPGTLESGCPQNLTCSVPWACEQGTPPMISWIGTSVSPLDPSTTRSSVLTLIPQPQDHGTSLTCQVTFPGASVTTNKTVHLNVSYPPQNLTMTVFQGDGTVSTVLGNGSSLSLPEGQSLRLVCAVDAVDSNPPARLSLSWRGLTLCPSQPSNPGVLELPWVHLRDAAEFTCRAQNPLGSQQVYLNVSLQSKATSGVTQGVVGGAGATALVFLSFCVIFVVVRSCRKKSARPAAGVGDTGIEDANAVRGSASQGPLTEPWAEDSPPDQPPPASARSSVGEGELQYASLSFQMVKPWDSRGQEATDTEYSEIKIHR
Protein translocase subunit SecA (Escherichia coli (strain K12)), sequence (P10408 whole entry): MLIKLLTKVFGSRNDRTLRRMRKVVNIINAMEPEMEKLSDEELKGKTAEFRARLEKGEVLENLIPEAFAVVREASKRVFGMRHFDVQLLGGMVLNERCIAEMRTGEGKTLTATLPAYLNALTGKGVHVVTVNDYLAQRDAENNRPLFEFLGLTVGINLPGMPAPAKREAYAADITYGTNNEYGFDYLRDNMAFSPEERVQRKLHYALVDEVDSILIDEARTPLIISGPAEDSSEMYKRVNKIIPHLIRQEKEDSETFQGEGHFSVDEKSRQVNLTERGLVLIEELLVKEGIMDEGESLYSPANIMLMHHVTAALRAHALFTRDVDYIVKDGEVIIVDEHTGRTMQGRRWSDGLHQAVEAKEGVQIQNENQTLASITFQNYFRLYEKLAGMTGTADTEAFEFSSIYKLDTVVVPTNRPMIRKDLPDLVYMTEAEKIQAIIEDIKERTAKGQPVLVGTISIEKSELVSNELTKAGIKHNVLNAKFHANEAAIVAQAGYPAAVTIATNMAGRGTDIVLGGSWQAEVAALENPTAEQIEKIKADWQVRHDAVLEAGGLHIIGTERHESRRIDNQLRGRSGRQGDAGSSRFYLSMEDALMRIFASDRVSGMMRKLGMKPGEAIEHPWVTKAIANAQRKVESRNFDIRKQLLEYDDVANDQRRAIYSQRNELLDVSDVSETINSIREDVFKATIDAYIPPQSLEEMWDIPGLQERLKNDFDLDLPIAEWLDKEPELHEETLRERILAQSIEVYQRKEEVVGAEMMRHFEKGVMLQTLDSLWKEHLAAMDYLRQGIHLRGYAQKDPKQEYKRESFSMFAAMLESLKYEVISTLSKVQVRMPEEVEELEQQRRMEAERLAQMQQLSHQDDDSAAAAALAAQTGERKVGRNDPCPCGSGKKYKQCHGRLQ
Chromo domain-containing protein 1 (Saccharomyces cerevisiae (strain ATCC 204508 / S288c) (Baker's yeast)), sequence (P32657 whole entry, the tested form may be a part): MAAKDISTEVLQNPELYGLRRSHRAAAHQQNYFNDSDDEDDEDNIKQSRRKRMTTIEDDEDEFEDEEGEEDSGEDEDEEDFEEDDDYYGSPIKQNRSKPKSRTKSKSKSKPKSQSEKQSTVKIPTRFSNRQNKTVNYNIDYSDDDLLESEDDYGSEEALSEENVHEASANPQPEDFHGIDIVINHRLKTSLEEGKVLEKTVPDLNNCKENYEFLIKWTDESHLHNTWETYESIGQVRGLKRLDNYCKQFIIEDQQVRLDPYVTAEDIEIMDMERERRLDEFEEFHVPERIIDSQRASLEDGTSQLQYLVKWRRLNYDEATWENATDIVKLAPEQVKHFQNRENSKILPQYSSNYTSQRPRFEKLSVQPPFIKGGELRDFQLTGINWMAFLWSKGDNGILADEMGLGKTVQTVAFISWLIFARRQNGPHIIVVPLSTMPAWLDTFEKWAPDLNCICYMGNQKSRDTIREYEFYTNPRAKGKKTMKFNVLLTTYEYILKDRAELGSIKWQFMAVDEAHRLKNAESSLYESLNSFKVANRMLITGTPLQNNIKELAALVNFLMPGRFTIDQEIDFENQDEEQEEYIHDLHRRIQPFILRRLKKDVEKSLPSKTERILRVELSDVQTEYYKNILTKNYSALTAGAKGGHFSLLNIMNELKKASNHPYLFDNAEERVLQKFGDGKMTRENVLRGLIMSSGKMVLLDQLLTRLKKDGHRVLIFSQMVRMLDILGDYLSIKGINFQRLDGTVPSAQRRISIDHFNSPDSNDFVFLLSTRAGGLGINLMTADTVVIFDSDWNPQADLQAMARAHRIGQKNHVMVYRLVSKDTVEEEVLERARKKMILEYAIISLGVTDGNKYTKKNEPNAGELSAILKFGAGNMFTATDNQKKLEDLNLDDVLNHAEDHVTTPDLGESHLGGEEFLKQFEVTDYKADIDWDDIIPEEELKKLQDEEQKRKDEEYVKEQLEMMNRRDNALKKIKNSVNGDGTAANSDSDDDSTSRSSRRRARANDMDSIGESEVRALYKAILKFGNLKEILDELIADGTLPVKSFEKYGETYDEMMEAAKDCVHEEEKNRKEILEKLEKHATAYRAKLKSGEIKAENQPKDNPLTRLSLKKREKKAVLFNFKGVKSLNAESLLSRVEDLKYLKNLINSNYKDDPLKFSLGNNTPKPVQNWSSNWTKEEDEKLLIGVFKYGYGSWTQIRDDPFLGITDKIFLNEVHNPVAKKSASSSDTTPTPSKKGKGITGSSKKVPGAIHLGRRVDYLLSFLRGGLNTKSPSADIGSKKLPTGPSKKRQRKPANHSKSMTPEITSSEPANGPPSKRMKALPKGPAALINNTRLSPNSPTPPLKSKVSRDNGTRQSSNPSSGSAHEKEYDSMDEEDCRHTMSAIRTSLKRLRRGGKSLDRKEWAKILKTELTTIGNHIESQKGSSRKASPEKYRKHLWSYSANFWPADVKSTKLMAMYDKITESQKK

Consider `Cc1cc(NC(=O)CN2CCc3nn(C)c(=O)cc3C2)on1`, for which the Percent Effect in assay [1] is -3.81%; in [2], 6.94%; in assay [3] it was -63.3%; in [4] it was -0.594%; in the assay with Trypanosoma cruzi it was -1.46%; in assay [5], 7.06%. Besides, the Percent Effect is 13.9% in [6]; 0.181% in the assay filed under Homo sapiens; -6.32% in assay [7]; -5.13% in assay [8]; -4.24% in assay [9].
For the compound `COCCOCC(=O)Nc1ccc(Br)cc1F`, the Percent Effect is -4.21% in assay [1]; 10.5% in assay [2]; -1.83% in assay [3]; 4.08% in [4]; 3.8% in the assay on Trypanosoma cruzi; -5.92% in [5]. Besides, the Percent Effect in assay [6] was 1.63%; in the assay filed under Homo sapiens, 9.23%; in assay [7], 1.06%; in assay [8], 7.79%; in assay [9], -2.27%.
For `Cc1oc(C)c(C(=O)NCc2ccccn2)c1C`, the Percent Effect is -0.692% in [1]; 10.5% in [2]; -8.31% in assay [3]; 2.54% in assay [4]; -12.8% with Trypanosoma cruzi; 7.28% in assay [5]. Also, the Percent Effect in [6] was 15.7%; in the assay filed under Homo sapiens, 14%; in [7], 1.47%; in [8], 7.32%; in assay [9] it was -5.27%.
Turning to `Cc1nc(C)n(CC2CCCN2CCCOc2ccc(F)cc2)n1` (stereo unspecified), the Percent Effect in [1] was -4.9%; in assay [2], -15.2%; in [3] it was -12.2%; in assay [4], -1.58%; in the assay with Trypanosoma cruzi, 7.84%; in [5], 0%. The Percent Effect is 8.93% in assay [6]; 7.36% in the assay filed under Homo sapiens; 8.37% in assay [7]; 13.9% in assay [8]; -6.25% in assay [9].
As for `COc1ccc(CNC(=O)NCc2c(C)cc(C)[nH]c2=O)cc1`, the Percent Effect in assay [1] was -5.07%; in assay [2], 13.2%; in assay [3], -3.13%; in [4], 12.1%; with Trypanosoma cruzi, 0.84%; in assay [5], -5.04%. Moreover, the Percent Effect in [6] was 6.18%; in the assay filed under Homo sapiens, -18.2%; in assay [7], 3.45%; in assay [8] it was 13.6%; in assay [9], 3.42%.
In the case of `OCCn1nccc1C1CCN(CCCOc2ccc(F)cc2)CC1`, the Percent Effect is -5.89% in assay [1]; 0% in [2]; -3.35% in assay [3]; 3.53% in assay [4]; -0.28% in the assay on Trypanosoma cruzi; -2.88% in assay [5]. The Percent Effect in [6] was -3.64%; in the assay filed under Homo sapiens, -5.47%; in assay [7] it was 9.36%; in [8], 16.1%; in [9], -0.509%.
Regarding `O=C(c1cc2c(s1)CCC2)N1CCCCC1Cn1cccn1` (stereo unspecified), the Percent Effect is -4.04% in assay [1]; 10.8% in assay [2]; -1.14% in assay [3]; 3.35% in assay [4]; -5.11% in the assay with Trypanosoma cruzi; -3.88% in assay [5]. For the same compound, the Percent Effect is -0.539% in [6]; 2.18% in the assay listed under Homo sapiens; 4.95% in assay [7]; 6.1% in [8]; 1.75% in [9].
`CCS(=O)(=O)c1ccc(N2CCC(NC(C)=O)CC2)cc1`: the Percent Effect in assay [1] is -5.48%; in assay [2], 2.67%; in [3] it was 0.562%; in [4] it was -0.234%; in the assay on Trypanosoma cruzi it was -3.21%; in [5] it was -1.04%. Moreover, the Percent Effect in assay [6] was 14.8%; in the assay listed under Homo sapiens, 24.6%; in assay [7], 2.73%; in assay [8] it was 8.64%; in [9] it was -7.72%.
With `CN(C)C1CCN(C(=O)c2ccc(Cn3ccccc3=O)o2)CC1`, the Percent Effect in assay [1] was -2.62%; in assay [2], 8.11%; in [3], 3.53%; in assay [4] it was 12.9%; with Trypanosoma cruzi, 2.88%; in assay [5] it was 0.924%. For the same compound, the Percent Effect is 0% in [6]; 5.91% in the assay filed under Homo sapiens; 6.93% in [7]; 23.2% in assay [8]; -4.27% in [9].
Take `CC(C)(C)C(=O)N1CCC2(COCc3cnc(N4CCOCC4)nc32)C1` (stereo unspecified): the Percent Effect in [1] was -4.89%; in [2], 4%; in assay [3] it was 3.79%; in [4], 6.02%; in the assay with Trypanosoma cruzi, -2.36%; in assay [5], -7.57%. Besides, the Percent Effect in [6] is 9.06%; in the assay listed under Homo sapiens, -1.15%; in assay [7] it was 2.12%; in assay [8] it was 2.56%; in assay [9] it was -1.68%.
`Cn1c(Cn2ccnc2)nnc1C1CCCN(C2CCCCC2)C1` (stereo unspecified): the Percent Effect was -3.14% in assay [1]; 8.11% in assay [2]; 5.59% in assay [3]; 1.26% in assay [4]; 1.93% with Trypanosoma cruzi; 2.38% in [5]. Moreover, the Percent Effect is 3.1% in assay [6]; -7.16% in the assay filed under Homo sapiens; 5.82% in [7]; 19.5% in assay [8]; -3.83% in assay [9].
